Only some compounds are listed: those with a hit (about 2.7% of all), similar ones and a draw of the others.
LDHA block – blocks human lactate dehydrogenase A | P00338 | purified LDHA, NADH/diaphorase-resazurin fluorescence; stronger effect = lower value | activity change, % (values are at about 110 or 230 µM) | actives 0.15% (n = 480,000); in the data active = activity change below about -30%; inconclusive = mostly about -25% to -30%
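Remaining NADH was detected by diaphorase (0.133 mg/mL) converting 37 µM resazurin to fluorescent resorufin, read at 0 and 20 minutes. The preceding 5-minute room-temperature reaction used 2 nM LDHA, 0.2 mM sodium pyruvate and 0.06 mM NADH at pH 7.4.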
IDH1 R132H inh – blocks human mutant IDH1 R132H enzyme; O75874; IDH1-R132H enzyme, NADPH consumption, diaphorase/resazurin fluorescence; Potency, µM (highest dose often 76.6 µM), most hits filed as inhibitors; actives 0.093% (n = 390,000); AID 602179; also: nearly all actives have a fitted effect of over 65% in size
Target sequence (O75874 whole entry R132H, stated change not applied): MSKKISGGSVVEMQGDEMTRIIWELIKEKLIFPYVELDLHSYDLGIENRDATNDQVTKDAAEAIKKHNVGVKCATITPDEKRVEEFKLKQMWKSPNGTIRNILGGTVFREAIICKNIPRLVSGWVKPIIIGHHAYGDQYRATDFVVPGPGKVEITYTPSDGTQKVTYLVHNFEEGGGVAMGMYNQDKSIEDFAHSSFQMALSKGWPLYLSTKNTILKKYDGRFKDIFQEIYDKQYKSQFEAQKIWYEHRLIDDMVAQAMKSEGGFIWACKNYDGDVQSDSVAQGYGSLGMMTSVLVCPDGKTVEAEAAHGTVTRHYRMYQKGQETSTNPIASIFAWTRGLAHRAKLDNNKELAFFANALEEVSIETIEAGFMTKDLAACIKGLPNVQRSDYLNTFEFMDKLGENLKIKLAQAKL
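IDH1-R132H (0.5 ug/mL) preincubated 30 min with compound, then NADPH (0.016 mM) and alpha-KG (2 mM) added; 80 min at RT, pH 7.5. Remaining NADPH coupled via diaphorase/resazurin to fluorescence (540/590 nm); concentration-response curves normalized to no-enzyme control.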
Nrf2 block – inhibitors of Nrf2 signaling. A549 ARE-Fluc reporter, luciferase luminescence, 18-24 h. Potency, µM (series often up to 46 µM), most hits filed as inhibitors. actives 2.1% (n = 360,000). AID 504444; also: nearly all actives have a fitted effect of over 60% in size
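Cells were seeded and rested 2 h, then exposed to compounds for 18-24 h. CellTiter-Fluor was read first as a viability measure. BugLite was added 15 min before the final luminescent read of ARE-luciferase activity in A549 cells.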
ALOX12 inh – blocks human arachidonate 12S-lipoxygenase; actives 1.1% (n = 580,000); AID 1671190; purified 12hLO, xylenol orange hydroperoxide absorbance; P18054; Potency, µM (top dose mostly 108 µM), actives largely listed as inhibitors
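Purified human 12hLO at 150 nM in 25 mM Hepes, 0.01% Triton X-100, pH 7.0, preincubated 15 min at room temperature with compound. Reaction started with 40 uM arachidonic acid, 30 min at room temperature. Hydroperoxide measured by Fe-xylenol orange, 573/405 nm absorbance ratio.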
Nrf2 activator – activates Nrf2 signaling; AREc32 ARE-luciferase reporter (MCF7-derived line), luminescence, 24 h; Potency, µM (titrated, usually from 46.1 µM), hits mostly activators; actives 0.31% (n = 410,000); AID 624171; also: nearly all actives have a fitted effect of over 65% in size
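Luminescent ARE reporter assay in AREc32_Fluc cells: overnight plating at 37 deg C, 24 hr compound incubation, Steady-Glo added, 30 min RT before reading.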
A549 viability – kills or reduces viability of A549 cells in Nrf2 counter-screen | A549 ARE-Fluc cells, CellTiter-Fluor viability, 18-24 h | Potency, µM (titrated, usually from 46 µM), hits mostly inhibitors | actives 0.16% (n = 390,000) | AID 504648
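A549 ARE_Fluc cells in 5% FBS OPTI-MEM were exposed to compounds in concentration-response for 18-24 h at 37 deg C. Viability was read by CellTiter-Fluor fluorescence (Ex 405/Em 525) after 30 min, before the luciferase read.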
Hits are given with their value. Unless noted, calls follow the shape of the dose curve; as a rule, active = well fitted curve in the direction sought with a large enough effect; inconclusive = small, poorly fitted or top-dose-only effect, or another doubt; inactive = no such curve, though single readings can be large; an effect the other way counts as inactive or inconclusive.

Screening Cc1ccccc1Cn1nnc2c1C(=O)c1ccccc1C2=O returned LDHA block inactive, IDH1 R132H inh inactive, Nrf2 block inconclusive, ALOX12 inh inactive, Nrf2 activator inactive and A549 viability inactive.
For CCS(=O)(=O)N1CCC(NC(=O)c2ccccc2C(=O)c2ccc(Cl)cc2)CC1 the results were LDHA block -31 and ALOX12 inh inactive.
CC[C@@H](C(=O)[C@@H](C)[C@@H](O)[C@H](C)CCc1ccc(C)c(O)c1C(=O)O)[C@H]1O[C@](CC)([C@H]2CC[C@](O)(CC)[C@H](C)O2)C[C@@H]1C was read as LDHA block inactive, IDH1 R132H inh inactive, Nrf2 block 5.17µM, ALOX12 inh inactive, Nrf2 activator inactive and A549 viability 6.51µM.
`Cc1cccc(NC(=O)Oc2ccc(Cl)c3cccnc23)c1` gave LDHA block inactive, IDH1 R132H inh inactive, ALOX12 inh 40µM and Nrf2 activator inactive.
`O=[N+]([O-])CC(=Nc1ccc(Cl)cc1)N/N=C\c1oc(O)c2ccccc12` gave LDHA block inactive, IDH1 R132H inh inactive, Nrf2 block inconclusive, ALOX12 inh 4µM, Nrf2 activator inactive and A549 viability inactive.
`CCCn1c2c(c(=N)c3c1CCC3)CCC2` gave LDHA block inactive, IDH1 R132H inh inactive, Nrf2 block 7.3µM, ALOX12 inh inactive, Nrf2 activator inactive and A549 viability inactive.
CC(=O)N1CCc2cc(S(=O)(=O)NCCC3=CCCCC3)ccc21 was read as LDHA block inactive, IDH1 R132H inh inactive, Nrf2 block 3.7µM, ALOX12 inh inactive, Nrf2 activator inactive and A549 viability inactive.
For O=C(NC1CCN(Cc2ccccc2)CC1)c1cccc(S(=O)(=O)Nc2ccc(SC(F)F)cc2)c1 the results were LDHA block inactive, IDH1 R132H inh inactive, Nrf2 block 16µM, ALOX12 inh inactive, Nrf2 activator inactive and A549 viability inconclusive.
Screening O=C(Nc1ccccc1C(F)(F)F)C1CC1(c1ccccc1)c1ccccc1 (centres undefined) returned LDHA block inactive and ALOX12 inh inactive.
CC1(C)Nc2ccc(O)cc2-c2c1ssc2=S was read as LDHA block inactive, IDH1 R132H inh inactive, Nrf2 block inactive, ALOX12 inh 45µM, Nrf2 activator inconclusive and A549 viability inactive.
`CCOc1ccc(CCNC(=O)CCn2ccc3cc(S(=O)(=O)N4CCCC4)ccc32)cc1` gave LDHA block inactive, IDH1 R132H inh inactive, Nrf2 block 26µM, ALOX12 inh inactive, Nrf2 activator inactive and A549 viability inactive.
For CNc1nc(-c2ccc(NC(C)=O)cc2F)cs1 the results were LDHA block inactive and ALOX12 inh 32µM.
Screening CC1CC1c1ccc(/C=C/C(=O)N(Cc2ccccc2)C2CC2)o1 (centres undefined) returned LDHA block inactive and ALOX12 inh 8.9µM.
Screening CC[n+]1c(C=C2C=C(C)OC(C)=C2)sc2ccccc21 returned LDHA block inactive, IDH1 R132H inh inactive, Nrf2 block 0.73µM, ALOX12 inh inactive, Nrf2 activator inactive and A549 viability 2.9µM.
For Cc1cccc(C(=O)NC(=S)Nc2ccccc2C(=O)O)c1 the results were LDHA block inactive, IDH1 R132H inh inactive, Nrf2 block inactive, ALOX12 inh 40µM, Nrf2 activator inactive and A549 viability inactive.
Cc1noc(C)c1-c1ccc2ncnc(NCc3ccccc3F)c2c1 was read as Nrf2 block 21µM and A549 viability inactive.
`Cc1ccc(S(=O)(=O)N2CCOCC2)cc1NC(=O)CNCc1ccc(Cl)cc1Cl` gave LDHA block inactive, IDH1 R132H inh inactive, Nrf2 block 13µM, ALOX12 inh inactive, Nrf2 activator inactive and A549 viability inactive.
CO[C@@H]1CO[C@H]2[C@@H]1OC[C@@H]2NC(=O)Nc1cccc(C(F)(F)F)c1 was read as ALOX12 inh inactive.
Clc1nnc(N2CCCCC2)c2ccccc12 was read as LDHA block inactive, IDH1 R132H inh inactive, Nrf2 block 16.4µM, ALOX12 inh inactive, Nrf2 activator inactive and A549 viability inactive.
Cc1oc2cc(OC(=O)c3ccccc3)ccc2c(=O)c1-c1ccccc1 was read as LDHA block inactive and ALOX12 inh inactive.
Screening Cc1cc(C)c(NC(=O)CNC(=O)COC(=O)Cc2n[nH]c(=O)c3ccccc23)c(C)c1 returned LDHA block inactive and ALOX12 inh inactive.
C/C=C(/C)C(=O)O[C@H]1CC(C)=CC(=O)[C@@]2(C)CC[C@@](O)(C(C)C)[C@H]12 was read as Nrf2 block inactive, ALOX12 inh inactive and A549 viability inactive.
`O=c1c2ccccc2nc(-c2ccccc2)n1Cc1ccc(Cl)cc1` gave LDHA block inactive, IDH1 R132H inh inactive, Nrf2 block inactive, ALOX12 inh inactive, Nrf2 activator inactive and A549 viability inactive.
Cc1cccc(C)c1NC(=O)C(Cl)=C(Cl)Cl was read as LDHA block inactive, IDH1 R132H inh inactive, Nrf2 block inactive, ALOX12 inh inactive, Nrf2 activator 11.2µM and A549 viability inactive.
Screening O=C(O)c1ccc(/C=N/Nc2cccc(C(F)(F)F)c2)cc1 returned LDHA block inactive, IDH1 R132H inh inactive, Nrf2 block inconclusive, ALOX12 inh 44.7µM, Nrf2 activator inactive and A549 viability inactive.
`O=C(c1ccc(S(=O)(=O)NCC2CCCO2)cc1)N1CCN(c2ccccc2F)CC1` (centres undefined) gave LDHA block inactive, IDH1 R132H inh inactive, Nrf2 block inactive, ALOX12 inh inactive, Nrf2 activator inactive and A549 viability inactive.
`O=C(Nc1cccnc1)c1ccc(COc2ccccc2Br)cc1` gave LDHA block inactive, IDH1 R132H inh inactive, Nrf2 block 13µM, ALOX12 inh inconclusive, Nrf2 activator inactive and A549 viability inactive.
For FC(F)Oc1ccc(NC(=S)NCc2ccccc2)cc1Cl the results were LDHA block inactive, IDH1 R132H inh inactive, Nrf2 block 23µM, ALOX12 inh inconclusive, Nrf2 activator inactive and A549 viability inconclusive.
`CCN(CC)S(=O)(=O)c1cccc(NS(=O)(=O)c2ccc(C)cc2)c1` gave LDHA block inactive and ALOX12 inh inactive.
For CCN(CC)S(=O)(=O)c1ccc(N2CCN(C)CC2)c(NC(=O)Cc2ccccc2)c1 the results were LDHA block inactive and ALOX12 inh inactive.
For Cc1ccc(C(=O)O)cc1-c1ccc(/C=C2\SC(=O)N(CC(=O)Nc3ccccc3)C2=O)o1 the results were LDHA block inactive, IDH1 R132H inh inactive, Nrf2 block inactive, ALOX12 inh inconclusive, Nrf2 activator inactive and A549 viability inactive.
`O=C1NCc2ccccc2CC12CCN(Cc1ccc(Br)cc1)C2` (centres undefined) gave ALOX12 inh 28.2µM.

Compound activity deposited in PubChem BioAssay by National Center for Advancing Translational Sciences (NCATS).
